Screening data deposited in PubChem by several laboratories.
In the library only some 3.5% were active in any assay of this set; here they are far more common.
Rv3671c protease: Rv3671c (M. tuberculosis) protease inhibition; P9WHR9; inhibition, % at 5.96 µM; 320,000 compounds, 0.048% hits; in the data active = inhibition above about 38%;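 note: extracellular domain of Rv3671c used as enzyme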
GDH-TPI counter: GDH-TPI coupled enzyme inhibition counter-screen. GDH-TPI coupled enzyme counterscreen, NADH absorbance. inhibition, % at 4.8 µM. 360,000 compounds, 1.2% hits. AID 588335; in the data active = inhibition above about 30%
FBA Mtb inh: inhibits M. tuberculosis FBA enzyme; purified M. tuberculosis FBA, fluorescence read-out; inhibition, % at 1 µM; P9WQA3; 360,000 compounds, 2.3% hits; in the data active = inhibition above about 27%
Mtb UGM inh: inhibitors of M. tuberculosis UDP-galactopyranose mutase; AID 504406; inhibition, % at 10 µM; 320,000 compounds, 0.06% hits; purified UGM, fluorescence polarization probe displacement; P9WIQ1; in the data active = inhibition above about 10%, passing the limit was not always enough
Target sequence (P9WIQ1 whole entry, looked up): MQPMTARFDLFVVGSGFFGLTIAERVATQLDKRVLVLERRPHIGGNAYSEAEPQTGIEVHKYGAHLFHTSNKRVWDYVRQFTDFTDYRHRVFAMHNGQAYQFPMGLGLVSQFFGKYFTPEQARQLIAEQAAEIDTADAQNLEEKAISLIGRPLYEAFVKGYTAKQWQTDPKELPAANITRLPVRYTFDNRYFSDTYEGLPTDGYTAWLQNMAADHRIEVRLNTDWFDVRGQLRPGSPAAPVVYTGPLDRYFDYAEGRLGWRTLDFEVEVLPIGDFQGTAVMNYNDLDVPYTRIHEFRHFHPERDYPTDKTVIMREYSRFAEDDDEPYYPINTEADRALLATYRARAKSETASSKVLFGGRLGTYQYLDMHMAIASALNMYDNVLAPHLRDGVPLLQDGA
A number is an active result; – = inactive; · = not tested or not shown; + = active, no number.

SMILES	Rv3671c protease	GDH-TPI counter	FBA Mtb inh	Mtb UGM inh
O=C(NNC(=O)c1ccccc1O)c1cccc(Br)c1	–	31	–	–
O=C(O)CSCC(=O)Nc1ccc(-c2nc3ccccc3s2)cc1	–	–	115.9	–
Cc1ccc(C(=O)O/N=C\c2ccc(N3CCCCC3)c([N+](=O)[O-])c2)cc1	–	39.8	–	–
COc1ccccc1N1CCN(C2CCCN(C(=O)CC(F)(F)F)C2)CC1 (centres undefined)	–	–	–	–
CC1(c2ccncc2)Nc2ccccc2-c2nc3ccccc3n21 (centres undefined)	–	–	158	–
CCC(C)[C@H](NC(=O)C1CC(=O)N(c2ccc3c(c2)OCCO3)C1)C(=O)N1CCCCC1 (some centres undefined)	–	–	–	–
CCOc1ccc(-c2cncc3nccn23)cc1	·	–	+	·
COCCCn1c(=N)c(C(=O)NCC2CCCO2)cc2c(=O)n3ccccc3nc21 (centres undefined)	–	–	+	–
COc1ccc(NC(=O)CSc2nc3sc4c(c3c(=O)n2-c2ccc(OC)cc2)CCN(C)C4)cc1	–	35	–	–
COc1ccc(N(C)C(=O)CCC(=O)Nc2ccc3nc(N4CCOCC4)cc(C)c3c2)c(OC)c1	–	–	–	–
Cn1c(SCc2ccc(Cl)cc2)nnc1-c1ccc2nonc2c1	–	–	–	–
CCCCCn1c(=N)c(S(=O)(=O)c2ccc(Cl)cc2)cc2c(=O)n3cccc(C)c3nc21	–	–	–	–
Cc1c2c(nc3c(C(=O)NC4CC4)cnn13)CCCC2	–	–	–	·
CN(C)Cc1c(O)ccc2c3c(c(=O)oc12)CCCCC3	–	–	+	–
CC1(C)C(=O)Nc2ccccc2N1C(=O)COC(=O)c1cccnc1Cl	–	–	–	–
O=C(O)c1cc(N/N=C/C=C/c2ccccc2[N+](=O)[O-])ccc1Cl	–	38	–	–
CCCCNC(=O)c1c(N)n(CCCOC)c2nc3ccccc3nc12	–	–	115.2	–
Cc1ccc(NC(=O)c2cc([N+](=O)[O-])ccc2N2CCOCC2)cc1S(=O)(=O)N(C)C	–	41.8	–	–
CC(=O)c1ccc(NC(=O)C2=CC(c3ccco3)=NS(=O)(=O)N2C)cc1	–	31	–	–
O=C(NCCc1ccccc1F)N[C@@H](Cc1ccccc1)C(=O)O	–	–	–	–
COC(=O)C(C(=O)OC)=C(/C=C/C=C/N(C)C)N(C)C	–	–	–	–
CCC(C)(C)n1nnnc1C(c1cc2cc(C)cc(C)c2[nH]c1=O)N1CCN(Cc2ccc3c(c2)OCO3)CC1 (centres undefined)	·	–	–	·
CSc1ccccc1C(=O)N(CC1CCCO1)c1c(N)n(Cc2ccccc2)c(=O)[nH]c1=O (centres undefined)	–	–	–	–
CC(C)(C)c1ccc(C(=O)NCc2nnc(SCC(=O)NC3CCCCC3)o2)cc1	–	–	–	–
CCOC(=O)c1sc(NC(=O)CSc2ccccn2)c(C#N)c1C	–	–	–	–
SMILES	Rv3671c protease	GDH-TPI counter	FBA Mtb inh	Mtb UGM inh
O=C(NCCCN1CCCC1=O)c1ccc(NS(=O)(=O)c2ccccc2)cc1	–	–	–	–
COc1ccc(-c2cc(=O)c3c(OC)c(OC)c(OC)c(OC)c3o2)cc1	·	51.0	–	·
COc1ccc(OC)c(/C=C(\C)C(=O)c2c(C)cc(C)[nH]c2=O)c1	–	–	–	–
CCNC(=O)C(=O)NCCC1CCCCN1S(=O)(=O)c1cccs1 (centres undefined)	–	–	130	–
CN(C)S(=O)(=O)c1cccc(NC(=O)c2c[nH]c3ccccc23)c1	–	–	77.8	–
c1ccc(N/N=C2\CCCc3ccccc32)nc1	–	32	–	–
CN(C)C(CNC(=O)c1ccccc1OCc1ccc(Cl)cc1)c1ccco1 (centres undefined)	–	–	–	–
CSc1ccccc1CNc1nc(NCC2CC2)nc2ccsc12	·	–	–	·
O=P(O)(O)c1cc(-c2ccccc2)oc1-c1ccccc1	–	37.4	163.7	–
CC(=O)Nc1nc2n(n1)C(c1ccccc1)C=C(c1ccccc1)N2 (centres undefined)	–	–	49.7	–
Cc1cc(C)cc(C(=O)NC(CC(N)=O)c2ccc(N3CCN(C)CC3)c([N+](=O)[O-])c2)c1 (centres undefined)	–	–	–	–
CCCOc1ccc(C(=O)Nc2ccc3c(c2)OCCO3)cc1	–	–	–	–
Cc1ccc(OCC(=O)NNC(=O)c2ccccc2OCc2c(C)noc2C)cc1	–	–	–	–
CCc1nnc(NS(=O)(=O)c2ccc(NC(=S)NC(=O)/C=C/c3ccc(C(C)C)cc3)cc2)s1	–	31.7	–	–
Cc1ccc2nc(SCc3cn4cccnc4n3)[nH]c2c1	–	–	–	–
COc1ccc(-c2cn3ccccc3n2)cc1OC	–	–	159	–
Oc1[nH]c2ccc(Br)cc2c1N=Nc1ccc(F)cc1	–	–	–	18
Cc1ccc(/C=C2\C(=N)N3N=C(CC(=O)N4CCOCC4)SC3=NC2=O)o1	–	45	–	–
C=CCn1c2ccccc2c2n[nH]c(=S)nc21	·	–	–	–
COc1ccc(OC)c(-n2c(N)c(C(=O)NCC3CCCO3)c3nc4ccccc4nc32)c1 (centres undefined)	·	–	–	·
CN(CC(=O)NCc1ccccc1Cl)CC(=O)Nc1ccccc1Br	–	–	–	–
COC1(OC)N=C(N)C2(C#N)C(c3cccc(Oc4ccccc4)c3)C12C#N (centres undefined)	–	–	–	–
CCN(CC)c1ccc2cc(S(=O)(=O)c3ccc(Cl)cc3)c(=O)oc2c1	–	–	–	19.9
COc1cc(S(=O)(=O)Nc2ccccc2C(=O)N2CCCCC2)ccc1NC(C)=O	–	–	–	–
COc1cc(/C=N/NC(=S)NC2CC3CC2C2C=CCC32)ccc1O (centres undefined)	–	36.6	–	–
SMILES	Rv3671c protease	GDH-TPI counter	FBA Mtb inh	Mtb UGM inh
Oc1cccc(/C=N/Nc2ncnc3c2ncn3Cc2ccccc2)c1	–	36.7	–	–
COc1ccc(S(=O)(=O)N2CCOc3ccccc32)cc1	–	–	154	–
Cc1cc(C(=O)NCC(=O)OC(C)C(=O)N2CCOCC2)ccc1[N+](=O)[O-] (centres undefined)	–	–	–	–
COCCCn1c(C(=O)N2CCOCC2)cc2c(=O)n3ccccc3nc21	–	–	+	–
CCOC(=O)c1oc2nc3c(cc2c1N)CCCC3	–	–	–	–
O/N=C/c1ccc2ccccc2c1	–	–	–	–
Cc1nc2c(c3c1[nH]c1ccccc13)C(O)CC(C)(C)C2 (centres undefined)	–	–	120.1	–
CCOc1ccc(-n2c(SCC(N)=O)nc3sc4c(c3c2=O)CCN(C)C4)cc1	–	32	–	–
CCN1CCN(S(=O)(=O)c2c(C)[nH]c(C)c2C(=O)N2CCCCC2)CC1	–	–	–	–
CCOC(=O)CSc1nc2sc3c(c2c(=O)n1C1CCCCC1)CCN(C)C3	–	39	–	–
Cn1c(NC(=O)c2ccc(F)cc2)nc2ccccc21	·	–	–	–
CC(=NNC(N)=S)c1ccc2cc3c(cc2c1)OCO3	·	–	–	·
Cc1ccc(S(=O)(=O)NCCC(=O)Oc2ccc3ccc(=O)oc3c2)cc1	–	–	+	–
COc1ccccc1-c1nnc(C2CCN(S(=O)(=O)c3ccccc3[N+](=O)[O-])CC2)o1	–	–	–	–
